In PubChem BioAssay AID686978 (National Center for Advancing Translational Sciences (NCATS), 2013):
“And” between values parts separate entries of the source, which are not always exact repeats. Identical values can stand only once. Hit rate of the full screen: of about 420,000 compounds, about 64,000 (15%) were called active. Another 27% or so got no clear call; they are omitted. Calls follow the shape of the dose curve; as a rule, active = well fitted inhibition curve with a large enough effect; inconclusive = small, poorly fitted or top-dose-only effect; inactive = flat fitted curve, though single readings scatter. These entries were drawn from the full list. Entries that show only a call come without a potency. The source holds several records for some structures; these can differ, active in one and inactive in another.

Test: qHTS for Inhibitors of human tyrosyl-DNA phosphodiesterase 1 (TDP1): qHTS in cells in absence of CPT; also: nearly all actives have a fitted effect of over 55% in size
Conditions: DT40 Tdp1-/- hTDP1 cells, no CPT, ATP luminescence, 48 h; activity change, negative = growth inhibition: at 46.2 µM (top of the series)
Outline: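 Growth kinetics read by CellTiter-Glo luminescence after ≥48 hr at 37 °C. Cells: DT40 Tdp1-/- stably carrying human TDP1, 400 per well, compound exposure in the absence of CPT (DMSO vehicle).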
Potency is read from the fitted curve at half-maximal effect.

| SMILES | Potency |
| --- | --- |
| CC(C)(C)NC(=O)COC(=O)c1cc(Cl)ccc1[N+](=O)[O-] | inactive |
| CCN(CC)S(=O)(=O)c1ccc(OC(C)C)c(N)c1 | inactive |
| CNC(=O)CSc1nnnn1-c1ccc(C)cc1C | inactive |
| O=[N+]([O-])c1cccc(S(=O)(=O)NCc2ccccn2)c1 | inactive |
| COc1ccc(NC(=O)CN(C)C(=O)c2ccc(COc3ccccc3)o2)cc1 | inactive |
| Nc1ccc(C(=O)OCC(=O)NC2CCCc3ccccc32)cc1[N+](=O)[O-] (stereo not drawn) | inactive |
| CCOc1ccc(-n2c(SCC(=O)NC3CCS(=O)(=O)C3)nnc2-c2cccnc2)cc1 (stereo not drawn) | inactive |
| CCN(CC)S(=O)(=O)c1ccc(N2CC(C(=O)NCc3cccnc3)CC2=O)cc1 (stereo not drawn) | inactive |
| O=C(NCc1ccco1)/C(=C\c1cccc([N+](=O)[O-])c1)NC(=O)c1ccco1 | inactive |
| COc1cc(C(=O)N(Cc2ccc(C(C)C)cc2)C2CCS(=O)(=O)C2)cc(OC)c1OC (stereo not drawn) | inactive |
| COc1ccccc1N1CCC(N2CCN(CC(C)(C)C)C(CCO)C2)CC1 (stereo not drawn) | inactive |
| CCCOc1ccc(/C=N/NC(=O)C2CC2)c(OCCC)c1 | inactive |
| CC(C)(C(=O)N1CCC1(C)C(=O)NS(=O)(=O)c1ccc(Br)cc1)c1ccccc1 (stereo not drawn) | inactive |
| COc1cc(/C=C(/NC(=O)c2ccccc2)C(=O)Nc2cccc(O)c2)c([N+](=O)[O-])cc1OC | inactive |
| O=C(C1CCCO1)N1CCN(C(=O)C23CC4CC(CC(C4)C2)C3)CC1 (stereo not drawn) | inactive |
| C=CCCC(=O)Nc1nc(C)c(-c2csc(Nc3ccc(Cl)cc3)n2)s1 | 13 µM (active) |
| Cc1ccc(S(=O)(=O)N2CCN(C(=O)CCC(=O)NC3CCCc4ccccc43)CC2)cc1 (stereo not drawn) | inactive |
| CN(C(=O)COc1ccccc1)c1nnc(-c2ccncc2)s1 | inactive |
| Cc1cc2c(cc1S(=O)(=O)NCc1ccc(Cl)cc1)OCC(=O)N2 | inactive |
| O=C(Nc1ccc(C(=O)NCc2ccccc2Cl)cc1)C1=CSCCO1 | inactive |
| CC(C)CC1(C(=O)NCc2ccccn2)C=CCN1C(=O)c1ccccc1 (stereo not drawn) | inactive |
| Cc1cc(C)c2[nH]c(=O)c(CN(Cc3ccccc3)C(=S)NCCCN(C)C)cc2c1 | 16.4 µM (active) |
| O=C(Nc1c(C(=O)N2CCN(c3ccc(F)cc3)CC2)oc2ccccc12)c1ccco1 | 18.4 µM (active) |
| O=C(NC(=O)N1CCOCC1)c1ccccc1 | inactive |
| N#Cc1nc(/C=C/c2ccc(F)cc2)oc1NCc1ccc(F)cc1 | inactive |

| SMILES | Potency |
| --- | --- |
| O=C(Nc1ccc(Cl)cc1)c1ccsn1 | inactive |
| COc1ccc(/C=C(\C#N)c2c[nH]c3ccccc23)cc1 | 0.651 µM (active) |
| O=C(O)c1cccc(N2C(=O)Nc3ccccc3N2O)c1 | inactive |
| O=C(/C=C/c1cccs1)NCc1cccnc1 | inactive |
| CC(CN1CCC(n2nccc2NC(=O)C2CCCC2)CC1)c1ccccc1 (stereo not drawn) | inactive |
| CC(CC(=O)O)CC(=O)NNC(=O)c1cccc(Br)c1 (stereo not drawn) | inactive |
| O=C(NC(=S)Nc1ccc(S(=O)(=O)Nc2ncccn2)cc1)c1cccc(Br)c1 | inactive |
| O=C(Cc1ccccc1Cl)N1CCN(c2ccccn2)CC1 | inactive |
| O=C(Nc1cccnc1)c1ccc(Cl)cc1[N+](=O)[O-] | inactive |
| CSc1ccccc1OCc1cc(C(=O)N(C)CCc2c(C)n[nH]c2C)no1 | inactive |
| N#Cc1ccc(/C=C2\CCn3c2nc2cc(C(=O)O)ccc2c3=O)cc1 | inactive |
| O=C(CCS(=O)(=O)c1ccccc1Cl)Nc1ccc(S(=O)(=O)Nc2ncccn2)cc1 | inactive |
| CC(=O)Nc1ccc(OCCC[n+]2cccc(C(=O)[O-])c2)cc1 | inactive |
| Cn1c(SCC(=O)N2CCOCC2)nnc1-c1ccc(NC(=O)c2ccccc2F)cc1 | inactive |
| CC(Oc1cccc(Cl)c1)C(=O)Nc1ccc(S(=O)(=O)Nc2ncccn2)cc1 (stereo not drawn) | inactive |
| CC(C)=NN1C(=O)c2ccccc2NC1(C)C | inactive |
| COC(=O)c1ccc(N(CC(=O)NC2CCCC2)C(=O)CNC(=O)c2ccco2)cc1 | inactive |
| COc1cccc(CNC(=O)CCc2nc(-c3ccc(C)cc3)no2)c1 | inactive |
| CCN1CCN(CC(=O)Nc2sc3c(c2C#N)CCC3)CC1 | inactive |
| COc1cccc(NC(=O)c2ccccc2SC)c1 | inactive |
| Cc1ccccc1NC(=O)Cn1c(=O)n(CC2CCCO2)c(=O)c2ccccc21 (stereo not drawn) | inactive |
| CC(C)CN1CCC1(C)C(=O)Nc1ccc(OC(F)F)cc1 (stereo not drawn) | inactive |
| O=C1/C(=C\c2ccccc2Cl)SC(=S)N1CCC(=O)N1CCCc2ccccc21 | 14.6 µM (active) |
| CNC(=S)NNC(=O)c1oc2nc(-c3ccccc3)cc(-c3ccco3)c2c1N | inactive |
| CCCNC(=O)C1(C)CCCN(Cc2c(C)nn(-c3ccccc3)c2C)C1 (stereo not drawn) | inactive |

| SMILES | Potency |
| --- | --- |
| COc1cccc(C(=O)Nc2ccc3nc4n(c(=O)c3c2)CCCCC4)c1 | 20.6 µM (active) |
| COc1ccc(CCNC(=O)c2cc3cccc4c3n2CC(C)S4)c(OC)c1OC (stereo not drawn) | 11.6 µM (active) |
| CCO[C@H]1OC(C(=O)NCc2ccccc2)=C[C@@H](c2coc3ccccc3c2=O)[C@@H]1CCCO | 9.2 µM (active) |
| COc1cc(OC)c(C2=NOC(C(=O)Nc3c(C)n(C)n(-c4ccccc4)c3=O)C2)cc1Cl (stereo not drawn) | inactive |
| Cn1c(=O)c2c(SCC(=O)N3CCc4ccccc43)nc(-c3ccc(Cl)cc3)nc2n(C)c1=O | inactive |
| O=S(=O)(c1ccc(Br)cc1)N1CCC(c2nc3ccccc3[nH]2)CC1 | 20.6 µM (active) |
| COc1ccccc1CNC(=O)COc1ccc(C)nc1[N+](=O)[O-] | inactive |
| CN(c1ccccn1)c1ncnc2[nH]ncc12 | inactive |
| Cc1cc(C(C)(C)C)cc(S(=O)(=O)Nc2ccc(C(=O)O)cc2)c1C | inactive |
| COc1ccc(C=C2CCC3C(CCCC34OCCO4)C2=O)cc1 (stereo not drawn) | 23.1 µM (active) |
| COc1ccccc1-c1c(C#N)c(N)nc2c1CCC2 | inactive |
| CCc1ccc(C(CNc2nc(C(F)(F)F)nc3ccccc23)N(C)C)cc1 (stereo not drawn) | 18.4 µM (active) |
| CCOc1ccc(S(=O)(=O)N(CC(=O)NCC(F)(F)F)Cc2ccco2)cc1 | inactive |
| CCCOc1ccc(F)cc1-c1cc(C(=O)Nc2ccc(F)c(Cl)c2)[nH]n1 | 16.4 µM (active) |
| O=C(C[C@H]1C(=O)N(c2ccc(F)c(F)c2)C[C@@H]1Cc1ccccc1)Nc1ccccc1 | inactive and 15.8 µM (active) |
| COc1ccc(N2CCN(C(=O)CSCc3nc(-c4ccccc4Cl)oc3C)CC2)cc1 | 16.4 µM (active) |
| CCOc1c(Br)cc(/C=C2\C(=O)N(CCC#N)N=C2C)cc1OC | 29.1 µM (active) |
| S=C(Nc1ccc(Cl)cc1Cl)N1CCCC1 | inactive |
| Cc1ccc(/C=N/NC(=S)Nc2cccc(S(=O)(=O)N(C)C)c2)o1 | 2.59 µM (active) |
| Cc1ccc(Cc2c(C)nc3nc(SCC(=O)NCCN4CCOCC4)nn3c2C)cc1 | inactive |
| O=C1COc2ccc(C(=O)CSc3ccc(Br)cc3)cc2N1 | 16.4 µM (active) |
| COc1cc(C2NC(=O)NC(c3ccccc3)=C2C(C)=O)c(Br)cc1OCC(N)=O (stereo not drawn) | inactive |
| O=C(CNC(=O)c1ccc2ccccc2c1)Nc1ncccc1O | inactive |
| O=C(CCN1CCCCC1)N=Nc1c(O)[nH]c2ccccc12 | 23.1 µM (active) |
| COc1ccc2c(c1)c1ncn(Cc3ccccn3)c(=O)c1n2C | inactive |

| SMILES | Potency |
| --- | --- |
| Cc1ccc(S(=O)(=O)N(Cc2cccc([N+](=O)[O-])c2)C(=O)N2CCN(C)CC2)cc1 | inactive |
| O=C(Nc1c(Cl)cccc1Cl)C1CCC1 | inactive |
| COCC(C)NC(=O)CSc1nc2nn(-c3ccccc3)c(=O)c-2c2n1CCCCC2 (stereo not drawn) | inactive |
| O=C(Cc1nc2ccccc2[nH]c1=O)c1ccc(Cl)cc1 | inactive |
| CCSc1nnc(NC(=O)c2ccc(C)cc2)s1 | inactive |
| O=C(CSc1nnc(-c2ccoc2)o1)N1CCOCC1 | inactive |
| CC(Oc1ccc2c(-c3ccccc3)cc(=O)oc2c1)C(=O)NC(Cc1c[nH]c2ccccc12)C(=O)O (stereo not drawn) | inactive |
| N#Cc1cccc(CN2CCC(=O)N(CCO)CC2)c1 | inactive |
| CS(=O)(=O)c1ccc(Cl)c(NC(=O)COC(=O)c2cccc(S(=O)(=O)N3CCCC3)c2)c1 | inactive |
| O=C(NCCCn1ccnc1)C1CCCN(S(=O)(=O)c2cc(Cl)ccc2Cl)C1 (stereo not drawn) | inactive |
| O=S(=O)(c1ccc(-c2ccccc2)cc1)N1CCCC1 | inactive |
| CCOc1ccc(C(CC(=O)O)n2cnnn2)cc1OC (stereo not drawn) | inactive |
| Cc1cccc(-c2noc(-c3ccc(F)cc3)n2)c1 | inactive |
| O=C(CNS(=O)(=O)c1ccccc1)N1CCN(C(=O)c2ccco2)CC1 | inactive |
| O=C1C(=O)N(CCN2CCOCC2)C(c2cccc(Cl)c2)/C1=C(/O)c1ccc2c(c1)OCO2 (stereo not drawn) | inactive |
| Cc1cc(Br)cn2c(Cc3cccc(F)c3)c(-c3cccc(Br)c3)nc12 | 23.1 µM (active) |
| COCc1c(C(=O)N/N=C/C2CC=CCC2)nnn1-c1nonc1N (stereo not drawn) | inactive |
| O=[N+]([O-])c1ccccc1/C=C/CN1CCCC(CO)C1 (stereo not drawn) | inactive |
| S=C(Nc1ccc(Br)cc1)NC1CCN(Cc2ccccc2)CC1 | 23.1 µM (active) |
| Cc1ccc(S(=O)(=O)N2CCC(C(=O)N[C@@H](C)C(=O)NCc3ccco3)CC2)cc1 | inactive |
| COc1ccc(CC(=O)NC2CCSc3ccccc32)cc1OC (stereo not drawn) | inactive |
| O=C(Nc1ccccc1)c1ccco1 | inactive |
| CCC(=O)N(Cc1ccccc1)c1ccccn1 | inactive |
